Assay results published in the supplement of paper PMC6522484.
± gives the standard deviation of the averaged measurements.

What was measured:
DLD1 [1] = assay: cell viability (CellTiter-Glo) relative to plate median (fraction of plate median); higher = more viable cells; settings: 5 µM; treatment time 24 h; reporter: 7TFP
Method in brief: (§1)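 Library compounds, at a final 5 µM, stayed on reporter cells for 24 h. The cells were colorectal cancer lines stably transduced with lentiviral TCF/Wnt firefly luciferase reporters, seeded in 384-well plates 24 h before dosing. Firefly luciferase or CellTiterGlo luminescence from parallel plates was normalised to the plate median in webcellHTS2 (additive, no log transformation), and two independent replicates were averaged.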

HCT116 = assay: as above; settings: 5 µM; treatment time 24 h; reporter: TCF4/Wnt
Method in brief: as §1

SW480 [2] = assay: as above; settings: 5 µM; treatment time 24 h; reporter: 7TFP
Method in brief: as §1

DLD1 [3] = assay: TCF/Wnt firefly luciferase reporter signal relative to plate median (fraction of plate median); higher = higher Wnt reporter signal; settings: 5 µM; treatment time 24 h; reporter: 7TFP
Method in brief: as §1

SW480 [4] = assay: as above; settings: 5 µM; treatment time 24 h; reporter: 7TFP
Method in brief: as §1

Row | SMILES | cell viability (DLD1 [1]) | cell viability (HCT116) | cell viability (SW480 [2]) | TCF/Wnt firefly luciferase reporter signal (DLD1 [3]) | TCF/Wnt firefly luciferase reporter signal (SW480 [4])
1 | O=C1c2ccccc2C(=O)c2c1ccc(O)c2O | 1.01 ± 0.074 | 1.05 ± 0.13 | 0.983 ± 0.053 | 1.09 ± 0.11 | 1.1 ± 0.13
2 | C[C@]12CC[C@@H]3c4ccc(O)cc4CC[C@H]3[C@@H]1CC[C@@H]2OC(=O)CCC1CCCC1 | 0.957 ± 0.044 | 1.01 ± 0.065 | 0.967 ± 0.04 | 1.17 ± 0.021 | 1.11
3 | CCN(CC)CCNC(=O)c1cc(S(C)(=O)=O)ccc1OC | 0.99 ± 0.13 | 1.025 ± 0.0071 | 1 ± 0.023 | 0.971 ± 0.084 | 0.925 ± 0.039
4 | c1ccc(CC2=NCCN2)cc1 | 0.994 ± 0.066 | 1.04 ± 0.075 | 0.9775 ± 0.00071 | 0.952 ± 0.082 | 1.01 ± 0.12
5 | CCCC(=O)NCCc1ccccc1 [N-(2-Phenyl)ethylbutyramide] | 1.07 ± 0.11 | 1.08 ± 0.15 | 1.06 ± 0.071 | 1.07 ± 0.14 | 0.9865 ± 0.00071
6 | CC=CC(=O)N(CC)c1ccccc1C | 0.931 ± 0.093 | 1.05 ± 0.028 | 1.01 ± 0.021 | 0.953 ± 0.081 | 0.8525 ± 0.0078
7 | CCCCCCNC(=O)n1cc(F)c(=O)[nH]c1=O | 1.06 ± 0.042 | 0.925 ± 0.13 | 1.04 ± 0.014 | 0.971 ± 0.13 | 1.08 ± 0.078
8 | Cn1c(=O)c2c(ncn2CC(O)CO)n(C)c1=O (stereo not given) | 0.916 ± 0.016 | 0.996 ± 0.049 | 0.989 ± 0.03 | 1.09 ± 0.14 | 1.09 ± 0.05
9 | O=C1OC2(c3ccc(O)cc3Oc3cc(O)ccc32)c2ccccc21 | 1.01 ± 0.047 | 0.9885 ± 0.0064 | 1 ± 0.011 | 1.11 ± 0.085 | 1.07 ± 0.028
10 | Clc1ccc(CO/N=C(\Cn2ccnc2)c2ccc(Cl)cc2Cl)c(Cl)c1 | 0.9865 ± 0.0092 | 1.03 ± 0.035 | 0.9675 ± 0.0021 | 0.905 ± 0.056 | 0.823 ± 0.0092
11 | C=C1C2CCC3(C)C(c4ccoc4)OC(=O)CC13OC1CC(OC(C)=O)C(C)(C)C(CC(=O)OC)C12C (stereo not drawn) [3beta-ACETOXYDEOXYANGOLENSIC ACID, METHYL ESTER] | 0.908 ± 0.14 | 0.946 ± 0.033 | 0.995 ± 0.05 | 0.966 ± 0.13 | 0.8955 ± 0.0021
12 | C=CC[S+]([O-])C[C@H](N)C(=O)O (stereo not given in full) | 0.984 ± 0.018 | 0.903 ± 0.079 | 0.96 ± 0.016 | 0.986 ± 0.091 | 1.05 ± 0.042
13 | CCCCCCOc1ccccc1C(N)=O | 0.9695 ± 0.0078 | 0.954 | 0.962 ± 0.041 | 1.09 ± 0.21 | 1.11 ± 0.13
14 | Nc1nc(=O)c2[nH]c(=O)cnc2[nH]1 | 1.01 ± 0.14 | 1.06 ± 0.078 | 0.954 ± 0.018 | 0.981 ± 0.098 | 0.987 ± 0.075
15 | CC(C)=CCc1c2c(c(O)c3c(=O)c(O)c(-c4ccccc4)oc13)C=CC(C)(C)O2 | 1.03 ± 0.052 | 0.998 ± 0.088 | 1.025 ± 0.0071 | 0.935 ± 0.0099 | 0.974 ± 0.011
